The record followed here is PubChem BioAssay AID743446 (Broad Institute, 2014).

Results with a measured potency or affinity are listed apart. The source made the active and inactive calls. The rule behind the calls is not given here.

The assay in a line: viability loss in HEK293 cells – cell-based, plate reader, cherry-picked samples, cytotoxicity control, dose response (AID 743446). To be noted: stronger effect = lower value; at 26 µM unless noted.
As for `Cc1ccc(-n2[nH]c(=O)c(-c3ccccn3)c2C)cc1`, the max activity is 41.3% [at 12 µM] (inactive). To `C=CCn1c(SCC(=O)Nc2ncc(Cc3ccc(C)c(Cl)c3)s2)nnc1-c1ccncc1` belongs -6.05% [at 3 µM] (inactive); to `C[C@@H]1CN([C@@H](C)CO)S(=O)(=O)c2ccc(C3=CCCC3)cc2O[C@H]1CN(C)C(=O)c1ccccc1`, 11.7% [at 0.1 µM] (inactive). Consider `Cc1ccc(-c2cnn3c(N4CCOCC4)cc(C)nc23)cc1`, for which the max activity is 35.7% [at 0.38 µM] (inactive). To `O=C(C[C@H]1C=C[C@@H](NC(=O)C2CCC2)[C@H](CO)O1)NCCCN1CCOCC1` belongs -15.9% [at 1.6 µM] (inactive); to `COc1ccc2[nH]c3c(c2c1)CCN1C(=O)N([C@@H](C)C(=O)NCc2ccc(C)cc2)C(=O)[C@]31C`, -9.06% [at 6 µM] (inactive).

For `CC(C)(C)c1ccc(Cn2c(=O)cnc3ccccc32)cc1`, the max activity is -26.8% [at 12 µM] (inactive). To `Cc1ccc(C(=O)NCCc2cccs2)cc1` belongs 37.3% [at 3 µM] (inactive); to `CC(C)C(=O)N1CCN(c2ccc(NC(=O)COc3ccccc3[N+](=O)[O-])cc2)CC1`, -46.9% (inactive).

With `C[C@H](CO)N1C[C@H](C)[C@H](CN(C)C(=O)Nc2cccc3ccccc23)OCCCC[C@H](C)Oc2ccc(NC(=O)C3CCCCC3)cc2C1=O`, the max activity is 31.6% [at 12 µM] (inactive).

`CO[C@H]1CN(C)C(=O)c2ccc(NC(=O)C3CC3)cc2OC[C@@H](C)N(C(=O)Cc2ccccn2)C[C@H]1C`: the max activity was 22% [at 1.6 µM] (inactive).
